The values below come from PubChem BioAssay (NCI).

About 83,000 compounds went through this panel and 20% of them were active in at least one assay; those are over-represented in the sample as a whole.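 Testing used 96-well plates and a 48-hour single-concentration exposure. Example: -40 means 40% of the starting cells died.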 Values without a mark were called inactive. Calls of active or inactive are those of the source. How the source made its calls: active means growth percent below 10; inactive means the rest.

Holding throughout (assay): NCI-60 one-dose screen, 48 h (100 = growth as untreated, 0 = no growth, -100 = all killed)
Holding throughout (conditions): 10 µM unless noted

The subject of assay [1] is SK-MEL-2 melanoma.
The subject of assay [2] is EKVX NSCLC.
In assay [3] the test system is SN12C renal.
Assay [4] deals with UO-31 renal.
Assay [5] concerns TK-10 renal.
Assay [6] relates to ACHN renal.
The test system of assay [7] is CAKI-1 renal.
The subject of assay [8] is A498 renal.
Assay [9] deals with CCRF-CEM leukemia.
Assay [10] concerns MOLT-4 leukemia.
Assay [11] relates to SR leukemia.
Assay [12] relates to RPMI-8226 leukemia.
In assay [13] the test system is OVCAR-8 ovarian.
The subject of assay [14] is OVCAR-5 ovarian.
Assay [15] relates to OVCAR-4 ovarian.
Assay [16] concerns SK-OV-3 ovarian.
In assay [17] the test system is IGROV1 ovarian.
The test system of assay [18] is OVCAR-3 ovarian.
The test system of assay [19] is HS 578T breast.
Assay [20] has as its system NCI/ADR-RES ovarian.

Take `CCC(=O)NC1=C(Cl)C(=O)C(NC(=O)CC)=C(Cl)C1=O`: the growth in assay [1] was 111%; in assay [2], 129%; in assay [3], 101%; in [4], 2.01% (active); in [5], 50.5%; in [6], 21.2%. For the same compound, the growth in assay [7] was 103%; in assay [8] it was 130%; in assay [9], -42.7% (active); in assay [10] it was -41.3% (active); in [11] it was -55.1% (active); in assay [12], -34.3% (active). For the same compound, the growth is 99.3% in [13]; 107% in [14]; -98.5% (active) in [15]; 99.9% in assay [16]; 116% in assay [17]; -94.5% (active) in [18]. In addition, the growth in assay [19] is 135%; in assay [20], 101%.

For `Nc1ccc(C2=NNC(=O)Cc3cc4c(cc32)OCCO4)cc1Cl`, the growth in assay [1] is 36.8%; in assay [2] it was 63.9%; in assay [3] it was 61.1%; in assay [4] it was 61.2%; in [5], 72.3%; in [6], 53.3%. The growth in assay [7] was 48.4%; in [8], 56.3%; in [9], 42.5%; in assay [10], 34.8%; in [11], 19.6%; in [12], 56.2%. In addition, the growth in [13] was 60.1%; in [14], 69.7%; in assay [15] it was 87.8%; in [16], 57.1%; in assay [17], 40.8%; in assay [18], -14.1% (active). Further, the growth in assay [19] is 62.2%; in assay [20], 12%.

Regarding `c1ccc(-c2nnn(-c3ccccc3)n2)cc1`, the growth is 94.7% in assay [1]; 93.2% in [2]; 103% in assay [3]; 81.3% in assay [4]; 147% in [5]; 105% in assay [6]. Further, the growth in [7] was 92.9%; in assay [8], 119%; in assay [9], 95.2%; in assay [10], 91.2%; in [11], 89%; in [12], 98.6%. In addition, the growth is 107% in [13]; 105% in [14]; 106% in assay [15]; 106% in [16]; 104% in [17]; 111% in assay [18]. Further, the figures for the growth in [19] and in assay [20] were 112% and 116%, respectively.

Consider `COc1cc2ncnc(Nc3ccc(S(=O)(=O)Nc4nccs4)cc3)c2cc1OCCCN1CCOCC1`, for which the growth in assay [1] was 99.2%; in assay [2], 111%; in [3], 98%; in assay [4], 83.6%; in assay [5], 103%; in [6], 103%. Besides, the growth was 91.7% in assay [7]; 115% in assay [8]; 105% in assay [9]; 105% in assay [10]; 108% in [11]; 106% in [12]. The growth was 103% in assay [13]; 106% in assay [14]; 107% in assay [15]; 96.2% in assay [16]; 106% in [17]; 101% in assay [18]. The growth in assay [19] was 99.9%; in [20] it was 102%.

For the compound `CCN(CC)c1ccc2c(cc1=O)[C@@H](NC(C)=O)CCc1cc(OC)c(OC)c(OC)c1-2`, the growth was 4.73% (active) in assay [1]; 44.6% in [2]; 32.9% in assay [3]; 58.3% in [4]; 30.8% in assay [5]; 30.3% in [6]. The growth in assay [7] was 64.3%; in assay [8], -15.9% (active); in assay [9], 9.47% (active); in assay [10] it was 2.09% (active); in assay [11] it was -14.1% (active); in assay [12], 14.9%. For the same compound, the growth in assay [13] was 12.3%; in assay [14] it was 54.1%; in assay [15], 48.2%; in assay [16], 24.3%; in [17] it was 28%; in assay [18] it was -24.9% (active). Further, the growth in assay [19] is 40.5%; in assay [20], 85.7%.

Consider `N/C(=N\OC(=O)c1ccccc1)C(Cc1ccccc1)C(=O)NOC(=O)c1ccccc1` (stereo not given), for which the growth in [1] is 89.7%; in [2], 59.2%; in assay [3], 68.8%; in assay [4] it was -59.5% (active); in assay [5] it was 78.3%; in assay [6], 15.1%. Also, the growth in assay [7] was -44.6% (active); in assay [8], 59.5%; in assay [9], 9.98% (active); in assay [10] it was 35.2%; in [11], 6.24% (active); in [12], 16.4%. In addition, the growth is 38% in assay [13]; 101% in [14]; 66.8% in [15]; 103% in assay [16]; -63.2% (active) in assay [17]; 51.3% in [18]. The growth in [19] is -14.5% (active); in [20], 18.3%.

With `Clc1cccc(CNc2c3ccccc3nc3ccccc23)c1`, the growth in assay [1] is 77.3%; in [2], 27.2%; in assay [3], 23.6%; in [4] it was 16%; in assay [5], 52.1%; in assay [6] it was 15.7%. The growth in assay [7] is 28.2%; in [8], -3.08% (active); in assay [9] it was 18.1%; in assay [10], 1.13% (active); in [11], -3.9% (active); in assay [12] it was -23.5% (active). For the same compound, the growth in [13] is 31.1%; in assay [14], 32.4%; in assay [15], 18.8%; in assay [16] it was 63.9%; in assay [17], 16.5%; in assay [18] it was 57.7%. The growth in [19] is 53.7%; in assay [20], 26.3%.
